According to PubChem BioAssay:

Assay: viability loss of caspase-8 NB7 cells with TRAIL – with/without TRAIL, luminescence panel, confirmation (AID 651596)
Conditions: NB7 neuroblastoma + caspase-8, without TRAIL, NB7 Caspase-8, without TRAIL, mean of runs, at 10 µM

SMILES | activity
C=CCNC(=O)c1ccc2c3n(nc2c1)-c1ccccc1CO3 | 90.5%
O=C(O)c1ccc(N/N=C/c2cc3cc4c(cc3nc2Cl)OCCO4)cc1 | 95.3%
Nc1nc(N)c2c(ccc3nccc32)[nH]1 | 78.7%
Cc1ccc(C2CC(c3cccs3)=NN2C(=O)CCl)cc1 (stereo not given) | 98%
N#CCCCC#Cc1ccc2c(c1)COc1c3ccccc3nn1-2 | 75.6%
CCOc1cc(C(=O)O/N=C(\N)c2ccccn2)cc(OCC)c1OCC | 78.5%
O=C(Oc1c(CN2CCOCC2)cc(Cl)c2cccnc12)c1ccc(F)cc1 | 56.1%
COc1cc(OC)nc(Nc2nc(C(N)Cc3ccc(C(F)(F)F)cc3)cs2)n1 (stereo not given) | 77.7%
O=[N+]([O-])c1ccc(-c2nc(C(Cl)Cl)c3ccccc3n2)cc1 | 96.3%
NC(c1csc(NC(=O)Nc2cccc(C(F)(F)F)c2)n1)C1CCCCC1 (stereo not given) | 94.9%
